Screen size: about 5,500 compounds; about 2,000 (36%) were called active. Roughly 18% stayed inconclusive and do not appear here. Cut-off read from the data, not from the text of the source: active = normalized growth mostly below about 0.91 (no sharp cut-off); inconclusive = no clear call, values can overlap the other calls; inactive = mostly above about 0.92. The list shows a part of the results.
Assay: chemical genetic growth profiling, strain panel (AID 1159580);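 note: tested at 20 µM; growth read once vehicle control cultures reached saturation at 30 °C; 1 = growth at the plate median or of vehicle wells; lower values mean less growth of the strain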
Conditions: S. cerevisiae deletion strains, growth OD

Measured: normalized growth

NNC(=O)c1oc2nc(-c3ccccc3)cc(-c3ccccc3)c2c1N
active: locus YLR113W, strain HOG1, hits give low values 0.813
inactive: locus YAR019C, strain CDC15, hits give low values 0.972 | locus YBL105C, strain PKC1, hits give low values 0.986 | locus YBR135W, strain CKS1, hits give low values 0.984 | locus YBR136W, strain MEC1, hits give low values 0.985 | locus YBR160W, strain CDC28, hits give low values 0.987 | locus YDL017W, strain CDC7, hits give low values 0.985 | locus YDL028C, strain MPS1, hits give low values 0.983 | locus YDL101C, strain DUN1, hits give low values 0.981 | locus YDL108W, strain KIN28, hits give low values 0.978 | locus YDL132W, strain cdc53, hits give low values 0.971 | locus YDL214C, strain PRR2, hits give low values 0.921 | locus YDR052C, strain DBF4, hits give low values 0.997 | locus YDR054C, strain cdc34, hits give low values 0.962 | locus YDR226W, strain ADK1, hits give low values 0.985 | locus YDR477W, strain SNF1, hits give low values 0.934 | locus YER123W, strain YCK3, hits give low values 0.913 | locus YER133W, strain GLC7, hits give low values 0.93 | locus YFL009W, strain cdc4, hits give low values 0.983 | locus YFL029C, strain CAK1, hits give low values 0.965 | locus YFR003C, strain YPI1, hits give low values 0.984 | locus YFR019W, strain FAB1, hits give low values 0.924 | locus YFR028C, strain CDC14, hits give low values 0.976 | locus YGR040W, strain KSS1, hits give low values 0.93 | locus YGR052W, strain FMP48, hits give low values 0.952 | locus YGR092W, strain DBF2, hits give low values 0.943 | locus YHR030C, strain SLT2, hits give low values 0.979 | locus YHR079C, strain IRE1, hits give low values 1.01 | locus YHR082C, strain KSP1, hits give low values 0.998 | locus YHR205W, strain SCH9, hits give low values 0.914 | locus YIL147C, strain SLN1, hits give low values 0.984 | locus YJL095W, strain BCK1, hits give low values 0.891 | locus YJL128C, strain PBS2, hits give low values 0.95 | locus YJL157C, strain FAR1, hits give low values 0.924 | locus YJR016C, strain ILV3, hits give low values 0.98 | locus YJR066W, strain TOR1 (second series), hits give low values 0.887 | locus YJR066W, strain TOR1, hits give low values 0.983 | locus YKL048C, strain ELM1, hits give low values 0.956 | locus YKL067W, strain YNK1, hits give low values 0.948 | locus YKL101W, strain HSL1, hits give low values 0.937 | locus YKL193C, strain SDS22, hits give low values 0.977 | locus YKL203C, strain TOR2, hits give low values 0.989 | locus YLR133W, strain CKI1, hits give low values 0.942 | locus YLR403W, strain SFP1, hits give low values 0.924 | locus YML070W, strain DAK1, hits give low values 0.899 | locus YMR001C, strain CDC5, hits give low values 0.988 | locus YMR205C, strain PFK2 (second series), hits give low values 0.953 | locus YMR277W, strain FCP1, hits give low values 0.983 | locus YNL006W, strain LST8, hits give low values 0.978 | locus YNL020C, strain ARK1, hits give low values 0.935 | locus YNL161W, strain CBK1, hits give low values 0.989 | locus YNL183C, strain NPR1, hits give low values 0.946 | locus YNL207W, strain RIO2, hits give low values 0.965 | locus YNL222W, strain SSU72, hits give low values 0.981 | locus YNL307C, strain MCK1 (second series), hits give low values 0.895 | locus YOL078W, strain AVO1, hits give low values 0.954 | locus YOL136C, strain PFK27, hits give low values 0.844 | locus YOR061W, strain CKA2, hits give low values 0.958 | locus YOR119C, strain RIO1, hits give low values 0.996 | locus YOR231W, strain MKK1, hits give low values 0.884 | locus YOR329C, strain SCD5, hits give low values 0.985 | locus YPL031C, strain PHO85, hits give low values 0.907 | locus YPL153C, strain RAD53, hits give low values 0.953 | locus YPL204W, strain HRR25, hits give low values 0.907 | locus YPL209C, strain IPL1, hits give low values 0.982 | locus YPL256C, strain CLN2, hits give low values 0.939 | locus YPR025C, strain CCL1, hits give low values 0.984 | locus YPR106W, strain ISR1, hits give low values 0.977 | locus YPR111W, strain DBF20, hits give low values 0.961 | strain NNK1, hits give low values 0.97 | strain TSCII, hits give low values 0.98

COC(=O)[C@H](NC(=O)c1cc(-c2ccccc2)nc2ccccc12)c1ccccc1
inactive: locus YAL013W, strain DEP1, hits give low values 1.02 | locus YAL040C, strain CLN3, hits give low values 1.01 | locus YCL061C, strain MRC1 (second series), hits give low values 0.998 | locus YDR363W, strain ESC2, hits give low values 0.989 | locus YER002W, strain NOP16, hits give low values 1.01 | locus YGR078C, strain PAC10, hits give low values 0.984 | locus YJR075W, strain HOC1, hits give low values 1 | locus YNL128W, strain TEP1, hits give low values 0.996 | locus YNL153C, strain GIM3, hits give low values 1 | locus YNL175C, strain NOP13, hits give low values 1.01 | locus YNL197C, strain WHI3, hits give low values 0.989 | locus YNL224C, strain SQS1, hits give low values 1.02 | locus YNL322C, strain KRE1, hits give low values 0.999 | locus YOR083W, strain WHI5 (second series), hits give low values 1.06 | locus YPL055C, strain LGE1, hits give low values 0.99 | locus YPL241C, strain CIN2, hits give low values 0.999
